Calls of active or inactive are those of the source.
What was measured:
[1] = system: Plasmodium falciparum Sir2 (PF13_0152, Sir2A); assay: Plasmodium falciparum Sir2A binding compounds – biochemical, small-molecule microarray, 635 nm fluorescence, primary screen (AID 1098); conditions: fluorescence 635 nm, higher = more signal;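 further: score merges spot fluorescence intensity with its signal-to-noise ratio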
[2] = probe aDKK1 binding to arrayed compounds – biochemical, biotinylated probe, 635/667 nm fluorescence, primary screen (AID 1099); conditions: small-molecule microarray, higher = more signal;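 further: score merges 667nm spot fluorescence with signal to noise across triplicate slides; reference of the scale not given here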
[3] = probe aCHRDL2 binding to arrayed compounds – biochemical, biotinylated probe, 635/667 nm fluorescence, primary screen (AID 1100); conditions: small-molecule microarray, higher = more signal
[4] = change in splice reporter luminescence, either direction, cell-based, HEK293, spliceosome inhibition project, primary screen (AID 1101); conditions: HEK293 splicing luciferase reporter, 24 h, higher = more signal, called active from +8 up or from −8 down;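 further: HEK293 cells carrying a splicing-competent luciferase reporter gene; test concentration not given here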
[5] = target: Fibroblast growth factor 10 (Homo sapiens) (UniProt O15520); assay: compounds binding fibroblast growth factor 10 – biochemical, small-molecule microarray, 635 nm fluorescence, primary screen (AID 1102); conditions: FGF10 binding, fluorescence 635 nm, higher = more signal
Sequence of Fibroblast growth factor 10 (Homo sapiens) (O15520 whole entry, looked up): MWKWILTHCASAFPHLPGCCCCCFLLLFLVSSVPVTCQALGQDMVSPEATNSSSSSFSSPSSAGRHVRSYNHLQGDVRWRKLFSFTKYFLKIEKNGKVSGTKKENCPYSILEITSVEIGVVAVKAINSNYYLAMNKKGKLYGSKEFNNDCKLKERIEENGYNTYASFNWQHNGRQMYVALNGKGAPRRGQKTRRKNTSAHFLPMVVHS

[6] = system: glycogen synthase kinase-3 (GSK3A per assay name; protocol says GSK3B); assay: compounds binding glycogen synthase kinase-3 – biochemical, small-molecule microarray, 635 nm fluorescence, GSK3A, primary screen (AID 1103); conditions: fluorescence 635 nm, higher = more signal; further: the record names both GSK3A and GSK3B
[7] = target: Epidermal growth factor receptor (Homo sapiens) (UniProt P00533); assay: compounds binding epidermal growth factor receptor – biochemical, small-molecule microarray, 635 nm fluorescence, primary screen (AID 1104); conditions: EGFR binding, higher = more signal;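 further: score merges 667 nm emission intensity with spot signal to noise over triplicate slides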
Sequence of Epidermal growth factor receptor (Homo sapiens) (P00533 whole entry, looked up): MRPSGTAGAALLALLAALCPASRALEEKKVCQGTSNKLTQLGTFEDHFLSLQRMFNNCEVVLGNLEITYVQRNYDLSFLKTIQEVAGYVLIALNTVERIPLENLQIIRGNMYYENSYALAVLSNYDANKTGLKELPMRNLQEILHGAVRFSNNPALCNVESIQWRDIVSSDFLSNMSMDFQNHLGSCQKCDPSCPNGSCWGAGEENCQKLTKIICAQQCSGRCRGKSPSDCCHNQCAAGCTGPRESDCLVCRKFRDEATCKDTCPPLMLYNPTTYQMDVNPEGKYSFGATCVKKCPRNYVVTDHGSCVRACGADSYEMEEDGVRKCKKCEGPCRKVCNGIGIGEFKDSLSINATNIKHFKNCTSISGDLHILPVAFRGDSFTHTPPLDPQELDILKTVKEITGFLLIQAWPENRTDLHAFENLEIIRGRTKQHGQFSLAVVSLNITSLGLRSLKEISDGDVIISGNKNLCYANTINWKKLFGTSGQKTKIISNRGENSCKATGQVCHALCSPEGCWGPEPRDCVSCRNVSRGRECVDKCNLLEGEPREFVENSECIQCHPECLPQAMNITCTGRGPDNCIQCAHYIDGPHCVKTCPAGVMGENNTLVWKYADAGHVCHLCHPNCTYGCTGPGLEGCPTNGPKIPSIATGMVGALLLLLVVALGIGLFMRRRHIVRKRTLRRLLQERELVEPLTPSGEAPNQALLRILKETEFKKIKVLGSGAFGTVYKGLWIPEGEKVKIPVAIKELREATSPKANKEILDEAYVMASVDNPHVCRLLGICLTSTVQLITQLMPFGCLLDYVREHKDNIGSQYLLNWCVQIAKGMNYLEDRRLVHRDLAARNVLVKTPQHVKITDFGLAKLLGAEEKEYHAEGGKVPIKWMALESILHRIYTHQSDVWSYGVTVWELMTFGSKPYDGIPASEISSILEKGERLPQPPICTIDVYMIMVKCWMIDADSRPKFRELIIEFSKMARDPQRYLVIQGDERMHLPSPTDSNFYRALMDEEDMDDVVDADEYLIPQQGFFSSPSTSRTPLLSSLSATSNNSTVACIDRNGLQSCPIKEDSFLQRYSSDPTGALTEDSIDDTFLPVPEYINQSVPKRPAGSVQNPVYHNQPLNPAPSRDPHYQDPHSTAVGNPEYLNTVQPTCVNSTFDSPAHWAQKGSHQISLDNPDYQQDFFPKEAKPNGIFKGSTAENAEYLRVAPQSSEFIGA

[8] = target: Follistatin-related protein 3 (Homo sapiens) (UniProt O95633); assay: compounds binding follistatin-related protein 3 – biochemical, small-molecule microarray, 635 nm fluorescence, primary screen (AID 1105); conditions: FSTL3 binding, higher = more signal;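 further: score merges emission near 667 nm and signal to noise per printed spot across three slides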
Sequence of Follistatin-related protein 3 (Homo sapiens) (O95633 whole entry, looked up): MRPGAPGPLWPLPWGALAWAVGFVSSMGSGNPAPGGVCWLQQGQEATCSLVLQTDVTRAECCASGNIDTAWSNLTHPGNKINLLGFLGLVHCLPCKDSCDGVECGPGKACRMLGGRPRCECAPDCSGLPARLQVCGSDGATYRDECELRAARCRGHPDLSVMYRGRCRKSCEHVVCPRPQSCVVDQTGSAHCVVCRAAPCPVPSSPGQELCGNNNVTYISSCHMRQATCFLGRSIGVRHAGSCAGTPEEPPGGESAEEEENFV

[9] = target: Dickkopf-related protein 1 (Homo sapiens) (UniProt O94907); assay: small molecules binding DKK1 protein – biochemical, small-molecule microarray, 635 nm fluorescence scan, primary screen (AID 1106); conditions: higher = more signal;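 further: score merges emission near 667 nm with signal to noise over three replicate slides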
Sequence of Dickkopf-related protein 1 (Homo sapiens) (O94907 whole entry, looked up): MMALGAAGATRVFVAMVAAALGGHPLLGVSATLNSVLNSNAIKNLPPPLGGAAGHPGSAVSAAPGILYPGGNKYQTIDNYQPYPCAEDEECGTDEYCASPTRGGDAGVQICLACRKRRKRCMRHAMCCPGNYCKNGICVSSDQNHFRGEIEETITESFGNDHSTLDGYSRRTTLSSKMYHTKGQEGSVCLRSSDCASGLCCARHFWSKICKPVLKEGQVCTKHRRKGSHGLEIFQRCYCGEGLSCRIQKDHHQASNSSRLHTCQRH

[10] = system: Inhibin beta A chain (activin A); assay: small molecules binding activin A – biochemical, small-molecule microarray, 635 nm fluorescence scan, primary screen (AID 1107); conditions: INHBA, higher = more signal;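 further: mouse activin A protein probed at 4.33 µg/mL on printed slides; score merges bound-protein fluorescence near 667 nm with spot signal-to-noise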

SMILES | composite z-score [1] | composite z-score [2] | composite z-score [3] | z-score [4] | composite z-score [5] | composite z-score [6] | composite z-score [7] | composite z-score [8] | composite z-score [9] | composite z-score [10]
CC(=O)NCCCC[C@@H]1NC(=O)[C@@H]2C[C@H](C(=O)NCCCCCN)[C@H](c3ccc(O)cc3)N2C1=O | 1.49 | 1.07 | 0.656 | 0.194 (inactive) | 1.23 | 1.28 | 0.662 | 1.02 | 1.33 | 1.26
COCCOC(=O)N1C(=O)[C@@]2(c3cc(C#CC4(O)CCCCCC4)ccc31)[C@H](C(=O)N1CCc3cc(OC)c(OC)cc3C1)[C@H]1C(=O)O[C@H](c3ccccc3)[C@H](c3ccccc3)N1[C@@H]2c1ccc(OCCO)cc1 | 0.868 | -0.208 | -0.219 | 0.058 (inactive) | 0.891 | 1.3 | 0.626 | 1.04 | 0.95 | 0.25
O=C1[C@H]2C=C(I)[C@H](C[C@@H]2OCCOCCO)[C@@]12CO2 | 0.558 | -0.261 | -0.751 | -0.0672 (inactive) | 0.954 | 0.671 | 0.83 | 1.12 | 0.459 | 0.555
COC(=O)c1c(CC[C@@H](CO)NC(=O)N2CCC[C@H]2Cn2cc(C3(O)CCCCC3)nn2)oc(C(C)=O)c1C(=O)OC | 1.65 | -0.152 | -0.404 | -0.503 (inactive) | 0.955 | 0.56 | 0.197 | 0.742 | 0.336 | 0.0806
CC#CCO[Si](C#Cc1ccccc1)(C(C)C)C(C)C | -0.849 | -0.105 | 0.194 | 1.07 (inactive) | 0.754 | -0.872 | 0.457 | -0.719 | -0.999 | 1.14
CC(C)(C)OC(=O)CC[C@@]1(C(=O)NCC(O)CO)N=C(c2ccc(OCCCO)cc2)O[C@@H]1c1ccccc1CN=[N+]=[N-] (stereo not given in full) | 0.552 | 0.726 | 0.918 | -0.0605 (inactive) | 0.364 | 0.706 | -0.0699 | 0.335 | -0.39 | 0.349
CCOC(=O)C[C@H]1[C@H](OC(=O)c2cc3ccccc3oc2=O)[C@@H](NC(=O)c2ccccc2)c2cc(OCCCO)ccc2N1C(=O)c1ccccc1 | -0.06 | -0.198 | -0.432 | -0.644 (inactive) | 0.836 | 0.775 | 0.417 | 0.653 | 0.415 | 0.225
COc1ccc([Si](C)(C)[C@@H]2[C@@H](CCO)O[C@]3(C(=O)N(Cc4cccc(NC(=O)[C@H](C)O)c4)c4ccccc43)[C@H]2C)cc1 | 1.42 | 1.09 | 0.0838 | -2.89 (inactive) | 1.08 | 1.27 | 0.0532 | 0.399 | 0.244 | -0.437
CCOC(=O)C[C@H]1[C@H](OC(=O)c2ccc(C(=O)c3ccccc3)cc2)[C@@H](NC(=O)C2CCCCC2)c2cc(OCCCO)ccc2N1C(=O)c1ccc2ccccc2n1 | 0.698 | -0.0699 | -0.125 | 0.112 (inactive) | 0.839 | 0.432 | 0.34 | 1.03 | 0.595 | 0.456
COc1ccc([Si](C)(C)[C@H]2[C@H](CC(=O)N3Cc4ccccc4C[C@H]3CO)O[C@@]3(C(=O)N(Cc4ccc(N5CCOC5=O)cc4)c4ccccc43)[C@@H]2C)cc1 | 0.149 | -0.161 | -0.345 | -0.817 (inactive) | 0.878 | 0.676 | 1.03 | 1.04 | 0.929 | 1.05
CCOC(=O)C[C@H]1[C@H](OC(=O)c2ccc(C(=O)c3ccccc3)cc2)[C@@H](NC(=O)c2ccc(-c3ccccc3)cc2)c2cc(OCCCO)ccc2N1C(=O)Cc1ccc(OC)cc1 | 0.0732 | 0.223 | 0.777 | -0.213 (inactive) | 0.0382 | 0.0652 | -0.274 | 0.0472 | -0.537 | 0.783
CC(C)NC(=O)[C@@]1(C)c2ccccc2C(=O)N(Cc2ccc(OC(F)(F)F)cc2)[C@H]1c1ccc(CO)cc1 | 1.43 | -0.0863 | 0.77 | -1.08 (inactive) | -0.962 | -0.85 | -1.43 | -1.19 | -1.25 | -1.03
CCC#CCN(Cc1ccccc1Br)[C@H](/C=C/C1CC1)[C@@H](O)Cc1ccccc1 | -0.306 | 0.0547 | 0.952 | -0.739 (inactive) | -0.924 | -0.0916 | -1.03 | -0.583 | -0.642 | 0.384
COCCOC(=O)N1C(=O)[C@@]2(c3cc(C#CCCO)ccc31)[C@H](c1ccc(OCCO)cc1)N1[C@H](c3ccccc3)[C@H](c3ccccc3)OC(=O)[C@H]1[C@@H]2C(=O)Nc1nc2ccccc2s1 | 0.755 | 0.901 | 0.771 | 1.06 (inactive) | 0.898 | 1.29 | 0.27 | 1.24 | 0.87 | 0.854
O=C1CS(=O)(=O)C(c2cccc([N+](=O)[O-])c2)N1c1ccccc1 (stereo not given) | 0.175 | 0.913 | 0.157 | -0.856 (inactive) | 1.03 | 0.117 | 0.591 | 0.6 | 0.625 | 0.32
CCOC(=O)C1=C[C@@H](C(C)(C)C)N(S(=O)(=O)c2ccc(C)cc2)[C@H]1c1cccc2ccccc12 | 0.462 | 0.166 | 0.562 | -0.134 (inactive) | 0.242 | 0.936 | -0.138 | 0.7 | -0.412 | 0.997
O=C1O[C@@H](c2ccccc2)[C@@H](c2ccccc2)N2[C@@H](c3ccc(O)cc3)[C@]3(C(=O)Nc4ccc(C#CCCO)cc43)[C@@H](C(=O)N3CCN(c4ncccn4)CC3)[C@H]12 | 1.64 | -1.25 | -1.14 | -0.116 (inactive) | 1.4 | 1.29 | 0.103 | 0.89 | -0.0103 | -0.0153

SMILES | composite z-score [1] | composite z-score [2] | composite z-score [3] | z-score [4] | composite z-score [5] | composite z-score [6] | composite z-score [7] | composite z-score [8] | composite z-score [9] | composite z-score [10]
CCCCC(CC)C(O)C1C=CC2C(=O)N(c3ccccc3)C(=O)C2N1Nc1ccccc1F (stereo not given) | 1.02 | 0.36 | 0.852 | -0.561 (inactive) | 0.944 | 1.23 | -0.187 | 0.517 | -0.505 | 0.744
[N-]=[N+]=Nc1ccccc1C[C@]1(C(=O)NCCN2CCOCC2)COC(c2ccc(OCCCO)cc2)=N1 | 1.01 | 0.424 | 0.909 | -0.388 (inactive) | 0.318 | 1.3 | -0.408 | -0.264 | 0.234 | 0.472
COc1ccc(CCNC(=O)[C@@]2(c3ccc([N+](=O)[O-])cc3)CC(=O)N(C3CCCCC3)[C@@H]2c2ccc(CO)cc2)cc1 | 0.54 | 0.701 | 0.806 | -0.134 (inactive) | 0.525 | 1 | -0.155 | 0.211 | 0.214 | 0.249
CCCCCCc1nc(Cc2cc(OC)c(OC)c(OC)c2)cc2c1[Si](C(C)C)(C(C)C)OC2 | 0.209 | -0.227 | -0.623 | -0.393 (inactive) | 0.124 | -0.195 | 0.192 | 0.494 | 0.5 | 0.881
NCCCCCCNC(=O)[C@@H]1C[C@@H]2C(=O)N[C@@H](CCCCN)C(=O)N2[C@@H]1c1ccc(O)cc1 | 1.32 | 0.13 | 0.462 | -1.48 (inactive) | 0.523 | 0.456 | 0.456 | 0.27 | 1.16 | 0.899
C=CCOC(=O)[C@@]1(Cc2ccccc2)C[C@H]2CO[C@H](c3ccc(OC)cc3)N2C1=O | 0.335 | -0.0298 | -0.0084 | -0.543 (inactive) | 0.25 | -0.0535 | 0.201 | 0.2 | 0.286 | 0.351
CCOC(=O)[C@@H]1CCCCN1C(=O)C(=O)OC | 0.157 | -0.0335 | -0.402 | 1.11 (inactive) | 0.549 | 0.547 | 0.243 | 0.751 | 0.333 | -0.206
COC(=O)C1=CC(CCCO)=CC(c2ccc(CN3CCCC3)cc2)N(Cc2cccc(OC(F)(F)F)c2)C=C1C(=O)OC (stereo not given) | 1.26 | 0.752 | 0.82 | -0.656 (inactive) | 0.641 | 0.68 | 0.121 | 0.637 | -0.271 | 0.976
[N-]=[N+]=Nc1ccccc1[C@@H]1OC(c2ccc(OCCCO)cc2)=N[C@]1(Cc1ccccc1)C(=O)O | 0.77 | 0.973 | 0.0948 | -0.689 (inactive) | 0.747 | 0.655 | -0.129 | 0.455 | -0.347 | 1.2
CCCCCN1CC=CC23O[C@@H]4/C=C\CCC(C)OC(=O)C4[C@H]2C(=O)N(C(CO)C(C)C)[C@@H]3C1=O (stereo not given in full) | 1.63 | -0.612 | -0.288 | 0.139 (inactive) | 0.0694 | -0.169 | -0.538 | 0.0876 | -0.543 | 1.18
CCCC[C@@H]1C[C@H]1[C@@H](NC(=O)c1cccs1)c1ccccc1C(F)(F)F | 0.67 | 0.445 | 0.49 | -0.701 (inactive) | -0.0251 | 1.23 | -0.531 | -0.697 | -0.291 | 0.978
COC(=O)[C@@]1(Cc2ccccc2)[C@H]2c3cc(C(=O)N(C)C)n(Cc4ccc(C)o4)c3C[C@H]2CN1C(=O)c1ccccc1 | 0.527 | 2.33 | 1.57 | -2.02 (inactive) | 0.93 | 0.502 | 0.857 | 0.897 | -1.11 | 1.44
CC(c1ccccc1)C(O)C1C=CC2C(=O)N(C)C(=O)C2N1Nc1ccccc1 (stereo not given) | 1.25 | 1.04 | 1.2 | 1.31 (inactive) | 0.663 | 0.515 | 0.0188 | 0.359 | -0.452 | 0.965
C#CCN([C@@H](Cc1ccccc1)C(=O)OC)[C@@H](/C=C/C1CC1)[C@H](O)Cc1ccccc1 | -0.437 | -0.575 | 0.37 | 0.414 (inactive) | -0.496 | -0.489 | -0.473 | -0.494 | -0.185 | 1.49
COC(=O)C(CC#Cc1ccc2c(c1)[C@]1(C(=O)N2)[C@H](c2ccc(O)cc2)N2[C@H](c3ccccc3)[C@H](c3ccccc3)OC(=O)[C@H]2[C@@H]1C(=O)NC[C@H](O)c1ccccc1)C(=O)OC | -0.282 | 0.6 | 0.405 | 0.0183 (inactive) | 0.986 | 1.11 | 0.588 | 0.523 | 0.432 | 0.335
CCOC(=O)C[C@H]1[C@H](OC(=O)c2ccc(C(=O)c3ccccc3)cc2)[C@@H](NC(=O)CC(C)C)c2cc(OCCCO)ccc2N1C(=O)c1ccccc1 | 0.449 | -0.0013 | -0.345 | -0.958 (inactive) | 0.515 | 0.972 | 0.141 | 1.17 | 0.95 | 0.158

From PubChem BioAssay
